# Assay results: PubChem BioAssay AID435003 (Sanford-Burnham Center for Chemical Genomics, 2010)
# About 1,700 (0.52%) of roughly 330,000 compounds were called active. Rule as the data show it: active = inhibition above about 50%; inactive = the rest. The list comes from a sample in which actives are over-represented; it also holds similar structures and randomly drawn compounds.
# Assay: lowers stimulated NF-kB reporter luminescence – cell-based, uHTS, TCR NF-kB activation inhibitor project, primary screen (AID 435003)
# Settings: Jurkat, PMA/ionomycin-induced NF-kB luciferase reporter, at 4 µM, hits give high values
row,SMILES,inhibition
1,C=C(C)C(=O)O[C@H]1C/C(C)=C\C(=O)/C=C(\C)[C@H](O)[C@@H]2OC(=O)C(=C)[C@@H]21,76.7% (active)
2,CC(=NCc1ccco1)c1c(C(F)(F)F)[nH]n(-c2nc3ccccc3s2)c1=O,-104% (inactive)
3,COc1ccc(-n2nnc3c(=O)n(CC(=O)OCc4ccccc4)cnc32)cc1,-2.47% (inactive)
4,CC(C)Oc1ccc(/C=N/NC(=O)c2nnn(-c3nonc3N)c2CN(C)C2CCCCC2)cc1,-10.3% (inactive)
5,COC(=O)c1ccc(C(=O)Nc2cc(Cl)ccc2Cl)cc1NC(=O)c1ccccc1C,-2.99% (inactive)
6,COC(=O)C1=C(C(=O)OC)[C@@H]2N(C)c3ccccc3[C@@]23C[C@@H](C(=O)OC)N(C(=O)c2ccco2)C3=N1,18.3% (inactive)
7,O=C(NCc1ccc2c(c1)OCO2)c1cc(F)c(F)cc1Cl,-12% (inactive)
8,CC(C)CC(=O)Nc1nnc(S(=O)(=O)N(C)c2ccc(Cl)cc2)s1,1.22% (inactive)
9,CCn1c(/C=C/c2ccc([N+](=O)[O-])o2)nc2ccccc2c1=O,54.7% (active)
10,O=C(COC(=O)c1ccc([N+](=O)[O-])cc1Cl)NC(=O)c1ccccc1,3.88% (inactive)
11,O=C(Nc1ccccc1C(=O)N1CCOCC1)c1ccc(CSc2ccccc2)cc1,-0.886% (inactive)
12,Cc1ccc(C)c(NS(=O)(=O)c2cc(Br)cnc2N)c1,-1.35% (inactive)
13,O=C1CC[C@H](O)CCN1[C@H](CSc1ccc(Br)cc1)Cc1ccccc1,-3.24% (inactive)
14,CCOc1ccc(N=C2NC(=O)S/C2=C\c2ccc(O)cc2)cc1,11.9% (inactive)
15,CC(C)Cc1cc(C(=O)Nc2cc(Br)ccc2O)no1,-28.3% (inactive)
16,COC(c1ccccc1)c1nnc(CCC(=O)N2CCN(CCOc3ccccc3)CC2)o1 (configuration not stated),14.1% (inactive)
17,CCCC(=O)Nc1nc2ccc(NC(=O)c3cccnc3)cc2s1,40.8% (inactive)
18,COc1cc(NS(=O)(=O)c2ccc3ccccc3c2)c2ncccc2c1,66% (active)
19,CC(C)(C)c1ccc(Oc2ccc(N)cc2)cc1,84.9% (active)
20,COc1ccccc1C1CCN(c2ccc([N+](=O)[O-])cn2)CC1,1.45% (inactive)
21,CCOC(=O)C1=C(C)Nc2nc3ccccc3n2C1c1cccs1 (configuration not stated),7.93% (inactive)
22,Cc1ccc(-n2ncc3c2CCCC3NC(=O)c2cnccn2)cc1C (configuration not stated),-3.8% (inactive)

row,SMILES,inhibition
1,CCCc1nnc(SCC(=O)Nc2ccc(C(=O)OCC)cc2)o1,-1.45% (inactive)
2,COc1ccc(Br)cc1/C=N/NC(=O)c1cccc(S(=O)(=O)N2CCOCC2)c1,5.13% (inactive)
3,O=C(COCc1cc(-c2ccc3c(c2)OCO3)on1)N1CCN(c2cccc(Cl)c2)CC1,3.84% (inactive)
4,CCOc1ccc(/C=N/NC(N)=S)cc1,-13% (inactive)
5,CN(NC(=O)c1ccccc1)c1nc2ccccc2nc1C(F)(F)F,40.2% (inactive)
6,CC(=O)c1ccc(N2CCN(C(=O)C3CCN(S(=O)(=O)c4ccc5c(c4)CC(C)N5C(=O)C4CC4)CC3)CC2)cc1 (configuration not stated),-3.75% (inactive)
7,COc1ccc(C(=O)NCC(=O)N/N=C/c2ccc([N+](=O)[O-])o2)cc1OC,8.93% (inactive)
8,Cc1ccc(S(=O)(=O)N2CCCCC2)cc1NC(=O)CCNC(=O)c1ccccc1,1.31% (inactive)
9,CCn1c(SCc2ccccc2)nc2cc(OC)c(OC)cc2c1=O,-6.84% (inactive)
10,COc1ccc(C)c(Cn2c(-c3nonc3N)nc3ccccc32)c1,65.7% (active)
11,Cc1ccc(S(=O)(=O)N/N=C(\c2ccccc2)C2CC2)cc1,-1.73% (inactive)
12,Cc1ccc(O)c(NC(=O)c2cc(-c3ccco3)on2)c1,96.2% (active)
13,Cc1cccc(C)c1NC(=O)CNC(=O)C1CCCC1,-3.97% (inactive)
14,CCc1ccc(NC(=O)Cn2nnc(C(=O)NCc3ccc(OC)cc3)c2N)cc1,13.8% (inactive)
15,COc1cc(NS(=O)(=O)c2ccc(NC(=O)c3ccc([N+](=O)[O-])cc3)cc2)ncn1,14.9% (inactive)
16,COc1ccccc1CCNC(=O)C(=O)NCCC1CCCCN1S(=O)(=O)c1cccs1 (configuration not stated),11.1% (inactive)
17,Cc1ccc(O)c(NC(=S)NC(=O)COc2ccc(Br)cc2)c1,14.2% (inactive)
18,COc1ccc(CC(=O)Nc2nc(-c3ccc(F)c(F)c3)cs2)cc1OC,55.3% (active)
19,Cc1cc(/C=N/n2cnnc2)c(C)n1-c1ccc2ncccc2c1,9.47% (inactive)
20,COc1ccc(OC)c(CCNC(=O)CCn2ccc3cc(S(=O)(=O)N4CCCC4)ccc32)c1,4.04% (inactive)
21,NS(=O)(=O)c1ccc(N=Cc2ccc(Br)s2)cc1,3.07% (inactive)
22,COc1ccc(C(=O)/C=C/Nc2ccccn2)cc1,50.4% (active)

row,SMILES,inhibition
1,CCCNC(=O)OC[C@H]1O[C@H](CCO/N=C/[C@@H](NS(=O)(=O)c2ccc(C)cc2)[C@H](C)/C=C/CC(=O)OC)C=C[C@@H]1Oc1ccc(OC)cc1,8.93% (inactive)
2,O=C(Nc1ccccc1C(F)(F)F)c1cc(-c2ccc(O)cc2)on1,-35.1% (inactive)
3,C=CCn1c(C)cc(C2=NNC(=NCC)SC2)c1C,67.2% (active)
4,COCCCNC(=O)CCc1nc2cccnc2n1Cc1ccc(OC)cc1,1.81% (inactive)
5,CC1CC(C)CN(C(=O)CCNC(=O)Cn2cnc3ccccc3c2=O)C1 (configuration not stated),-7.78% (inactive)
6,Cc1ccc2[nH]c(=O)c(CC(=O)O)c(-c3ccccc3)c2c1,-0.374% (inactive)
7,CCOc1ccc(C(=O)Nc2ccc(CN3CCOCC3)cc2)cc1Cl,-22.2% (inactive)
8,CC/C(=N\NC(=O)c1c(C)nc2ccccn12)c1ccc(Cl)cc1,-10.6% (inactive)
9,Cc1c(Nc2nc3ccccc3nc2NS(=O)(=O)c2cccs2)c(=O)n(-c2ccccc2)n1C,-0.383% (inactive)
10,O=C(CSc1nnc2c(n1)[nH]c1ccccc12)NC1CCCCC1,21.2% (inactive)
11,COc1cc2c(cc1OC)CN(C(=O)c1cc(S(=O)(=O)N3CCCCC3)ccc1Cl)CC2,20.2% (inactive)
12,COc1ccccc1-n1nnnc1SCC(=O)NC(=O)Cc1ccccc1,4.18% (inactive)
13,CCC(C)n1[nH]c(=O)cc1N (configuration not stated),6.5% (inactive)
14,Cc1cccc(Nc2nc(NCCO)nc(N3CCCC3)n2)c1,5.92% (inactive)
15,CCCOc1ccccc1C1CC(=O)Nc2cc3c(cc21)OCO3 (configuration not stated),58.3% (active)
16,O=C(NCCC1CCCCN1S(=O)(=O)c1ccc(F)cc1)C(=O)NC1CC1 (configuration not stated),2.56% (inactive)
17,Cc1ccc(S(=O)(=O)NC(=O)Nc2nc(-c3ccc(F)c(F)c3)cs2)cc1,-14.8% (inactive)
18,OCCCNc1nccc(-c2cc(Nc3cccc(Cl)c3)ncn2)n1,98.5% (active)
19,Cn1ccc(=Nc2ccc(NC(=O)c3ccc(N=c4ccn(C)c5ccc([N+](=O)[O-])cc45)cc3)cc2)cc1,51.3% (active)
20,Cc1ccc(-c2cc(=O)c3ccc(F)cc3[nH]2)cc1,14.5% (inactive)
21,CS(=O)(=O)N1CCN(C(=O)c2cc3ccccc3oc2=O)CC1,2.45% (inactive)
22,Cc1ccc(N2CCN(c3ccc([N+](=O)[O-])cn3)CC2)c(C)c1,50.7% (active)

row,SMILES,inhibition
1,Cn1nccc1C(=O)NC1CCCc2c1cnn2-c1ccccc1F (configuration not stated),62.9% (active)
2,COc1ccc(Nc2ncnc3ccc(Br)cc23)c(OC)c1,59.8% (active)
3,N/C(=N\OC(=O)Cc1ccccc1[N+](=O)[O-])c1ccc(Br)cc1,1.58% (inactive)
4,COc1ccccc1CNC(=O)c1cc(=O)c2ccccc2o1,-3.35% (inactive)
5,Oc1c(Br)cccc1/C=N/Nc1c(F)c(F)c(F)c(F)c1F,2.14% (inactive)
6,Cc1ccc(-n2ncc3c2CC(C)(C)CC3NC(=O)Cc2c(C)noc2C)cc1 (configuration not stated),50.6% (active)
7,COc1ccc(C)cc1NC(=O)C(OC(=O)c1cccc(S(=O)(=O)N(C)c2ccccc2)c1)c1ccccc1 (configuration not stated),10.1% (inactive)
8,Oc1ccc(Br)cc1/C=N/Nc1ccccn1,32.4% (inactive)
9,COc1ccccc1-n1nnnc1S(=O)(=O)Cc1ccc(Cl)cc1,55.8% (active)
10,Cc1ccc2c(c1)N(CC(=O)NCCCN1CCCCC1)C(=O)c1cccnc1O2,-8.41% (inactive)
11,O=c1oc2ccccc2cc1-c1cn(-c2ccccc2)c(=S)[nH]1,85.2% (active)
12,CC1Sc2ccc(S(=O)(=O)CCC(=O)NCc3ccccc3Cl)cc2NC1=O (configuration not stated),7.46% (inactive)
13,COc1ccccc1N1CCN(C(=O)c2cc(=O)c3cc(C)ccc3o2)CC1,19.9% (inactive)
14,COc1ccc(/C=N/NC(=O)c2ccncc2)cc1CN1CCCc2ccccc21,16.1% (inactive)
15,Cc1ccc(C)c(OCC(=O)NNC(=O)C2CCC2)c1,0.404% (inactive)
16,CCOc1ccccc1NC(=O)Cn1nnc(C(=O)NCc2cccs2)c1N,65.8% (active)
17,CC1(C)OC(=O)N2CCc3ccccc3C21C (configuration not stated),11.5% (inactive)
18,COc1cccc(CN2CCNC(=O)C2CC(=O)N(C)CCc2ccccn2)c1 (configuration not stated),-0.459% (inactive)
19,N#CC1(C#N)C(C(=O)C23CC4CC(CC(C4)C2)C3)C12CCOCC2 (configuration not stated),3.42% (inactive)
20,Oc1ccccc1CN1CCN(C(c2ccccc2)c2ccccc2)CC1,-10.4% (inactive)
21,C[C@H](NC(=O)c1ccccc1Cl)C(=O)OCCOc1cccc(Cl)c1,-1.51% (inactive)
